Source: PubChem BioAssay AID1159580 (chemical genetic matrix, 2015)
The campaign covered roughly 5,500 compounds. About 2,000 (36%) were called active. About 18% were inconclusive and are not listed. No stated cut-off is given here; in the data, active means normalized growth mostly below about 0.91 (no sharp cut-off); inconclusive means no clear call, values can overlap the other calls; inactive means mostly above about 0.92. This is one part of the list.

Test: chemical genetic growth profiling, strain panel (AID 1159580);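 further: tested at 20 µM; growth read once vehicle control cultures reached saturation at 30 °C; 1 = growth at the plate median or of vehicle wells; lower values mean less growth of the strain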
Settings: S. cerevisiae deletion strains, growth OD

Measured: normalized growth

COc1ccc(C2CNC(=O)C2)cc1OC1CCCC1 (stereo unspecified)
inactive: locus YAL013W, strain DEP1, hits give low values 1.01 | locus YAL021C, strain ccr4, hits give low values 1 | locus YAL026C, strain drs2, hits give low values 1.02 | locus YAL030W, strain snc1, hits give low values 1.02 | locus YAL040C, strain CLN3, hits give low values 0.999 | locus YBL061C, strain skt5, hits give low values 1.01 | locus YBR009C, strain hhf1, hits give low values 1.02 | locus YBR023C, strain chs3, hits give low values 1.01 | locus YBR171W, strain sec66, hits give low values 1.02 | locus YBR231C, strain swc5, hits give low values 1.02 | locus YBR279W, strain paf1, hits give low values 1.01 | locus YCL011C, strain gbp2, hits give low values 1.01 | locus YCL016C, strain dcc1, hits give low values 1.01 | locus YCL061C, strain MRC1 (second series), hits give low values 1 | locus YCL061C, strain MRC1, hits give low values 1.01 | locus YCL069W, strain vba3, hits give low values 1.01 | locus YCR088W, strain abp1, hits give low values 1.01 | locus YDL005C, strain med2, hits give low values 0.996 | locus YDL040C, strain nat1, hits give low values 1.01 | locus YDR001C, strain nth1, hits give low values 1.01 | locus YDR069C, strain doa4, hits give low values 1.02 | locus YDR137W, strain rgp1, hits give low values 1.02 | locus YDR159W, strain sac3, hits give low values 1.03 | locus YDR195W, strain ref2 1.01 | locus YDR297W, strain sur2, hits give low values 1.01 | locus YDR334W, strain swr1, hits give low values 1.01 | locus YDR335W, strain msn5, hits give low values 1.01 | locus YDR363W, strain ESC2, hits give low values 1.01 | locus YDR392W, strain spt3, hits give low values 1.04 | locus YEL003W, strain gim4, hits give low values 1.01 | locus YEL037C, strain rad23, hits give low values 0.965 | locus YEL061C, strain CIN8 (second series), hits give low values 1.01 | locus YER002W, strain NOP16, hits give low values 0.993 | locus YER015W, strain faa2, hits give low values 1 | locus YER016W, strain bim1, hits give low values 1.01 | locus YER111C, strain swi4, hits give low values 1.02 | locus YER155C, strain BEM2 (second series), hits give low values 1.04 | locus YFR010W, strain ubp6, hits give low values 1 | locus YGL167C, strain pmr1, hits give low values 1.01 | locus YGL173C, strain kem1, hits give low values 1.01 | locus YGL227W, strain vid30, hits give low values 1.01 | locus YGL240W, strain doc1, hits give low values 1.02 | locus YGL253W, strain hxk2, hits give low values 1.03 | locus YHR013C, strain ard1, hits give low values 1.04 | locus YHR027C, strain rpn1, hits give low values 1.01 | locus YHR142W, strain chs7, hits give low values 0.98 | locus YJL092W, strain hpr5, hits give low values 1 | locus YJL095W, strain BCK1 (second series), hits give low values 1.01 | locus YJL115W, strain asf1, hits give low values 1.01 | locus YJL129C, strain trk1, hits give low values 1.02 | locus YJL154C, strain vps35, hits give low values 1 | locus YJL164C, strain tpk1, hits give low values 0.999 | locus YJL166W, strain qcr8, hits give low values 1.02 | locus YJL187C, strain SWE1, hits give low values 1.01 | locus YJR075W, strain HOC1, hits give low values 1.01 | locus YKL160W, strain elf1, hits give low values 0.998 | locus YKR026C, strain gcn3, hits give low values 0.994 | locus YKR091W, strain srl3, hits give low values 1.01 | locus YLL001W, strain dnm1, hits give low values 1.01 | locus YLL026W, hits give low values 1.02 | locus YLL041C, strain sdh2, hits give low values 1.01 | locus YLR027C, strain aat2, hits give low values 1.01 | locus YLR221C, strain rsa3, hits give low values 1.01 | locus YLR258W, strain gsy2, hits give low values 1.01 | locus YLR262C, strain YPT6 (second series), hits give low values 1.02 | locus YLR320W, strain mms22, hits give low values 1.02 | locus YLR342W, strain FKS1, hits give low values 1 | locus YLR357W, strain rsc2, hits give low values 1.01 | locus YLR370C, strain arc18, hits give low values 1.02 | locus YLR384C, strain iki3, hits give low values 0.999 | locus YML120C, strain ndi1, hits give low values 1.01 | locus YMR058W, strain fet3, hits give low values 1.02 | locus YMR125W, strain sto1, hits give low values 1.02 | locus YMR129W, hits give low values 1.02 | locus YMR205C, strain PFK2, hits give low values 1.03 | locus YMR231W, strain pep5, hits give low values 1 | locus YMR263W, strain SAP30, hits give low values 1 | locus YMR307W, strain GAS1, hits give low values 1.03 | locus YNL071W, strain lat1, hits give low values 1.02 | locus YNL175C, strain NOP13, hits give low values 1.01 | locus YNL197C, strain WHI3, hits give low values 1.01 | locus YNL209W, strain ssb2, hits give low values 1.01 | locus YNL224C, strain SQS1, hits give low values 0.995 | locus YNL248C, strain rpa49, hits give low values 0.974 | locus YNL322C, strain KRE1 (second series), hits give low values 0.996 | locus YNR049C, strain mso1, hits give low values 1 | locus YOR001W, strain rrp6, hits give low values 1 | locus YOR070C, strain gyp1, hits give low values 1 | locus YOR080W, strain dia2, hits give low values 1.01 | locus YOR083W, strain WHI5 (second series), hits give low values 1.01 | locus YOR083W, strain WHI5, hits give low values 0.988 | locus YOR106W, strain vam3, hits give low values 0.989 | locus YOR265W, strain rbl2, hits give low values 1.01 | locus YOR270C, strain vph1, hits give low values 1.03 | locus YOR290C, strain snf2, hits give low values 0.996 | locus YPL051W, strain arl3, hits give low values 1 | locus YPL055C, strain LGE1, hits give low values 0.996 | locus YPL078C, strain atp4, hits give low values 0.988 | locus YPL106C, strain sse1, hits give low values 1.04 | locus YPL240C, strain hsp82, hits give low values 1 | locus YPL241C, strain CIN2, hits give low values 1
